The results in this text go back to PubChem BioAssay AID1345085 (National Center for Advancing Translational Sciences (NCATS), 2018).

Records with an inconclusive call do not appear. Unmarked numbers belong to inactive results. Active and inactive are the calls of the source. Calls follow the shape of the dose curve; as a rule, active = well fitted cell-killing curve with a large enough effect; inconclusive = small, poorly fitted or top-dose-only effect, or effect the other way; inactive = no such curve, though single readings can be large or run the other way.
% is scaled to controls: 0 for no effect and ±100 for the full control effect; potency is read from the fitted curve at half-maximal effect.

The assay relates to JEG-3. The assay can be described thus: Confirmatory qHTS for gynecologic anti-cancer compounds from libraries of approved drugs and bioactive compounds. Also: nearly all actives have a fitted effect of over 55% in size. Conditions: gynecologic cancer cell panel viability, ATPlite luminescence, 48 h; series mostly up to 57.6 µM; activity change, negative = viability loss: at the top concentration. In short, it runs like this: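 Viability is measured as ATP-dependent luciferase light using ATPlite, read 15 min after reagent addition at room temperature. Compounds, in DMSO, span 57.5 uM down to 0.977 nM over 11 threefold steps for 48 h.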
On the technique in general: In qHTS, concentration-response curves come from the screen itself.
In the case of `CC(=O)Nc1cccc(-n2c(=O)n(C3CC3)c(=O)c3c(Nc4ccc(I)cc4F)n(C)c(=O)c(C)c32)c1`, the “activity change, negative = viability loss” value is -11%.
For `Nc1nc(=S)c2[nH]cnc2[nH]1`, the Potency is 4.32 µM (active).
On to `COc1ccc(OC)c(-c2nnc3ccc(-c4ccc(OC)c(O[C@@H]5CCOC5)c4)nn23)c1`, for which the Potency was 4.85 µM (active).
Regarding `CC[C@H](CC#N)OC(=O)N[C@@H](C)c1cccc(NC(=O)Nc2ccc(-c3cnco3)c(OC)c2)c1`, the Potency is 15.3 µM (active).
Turning to `CN(C)c1ccc(-c2nc3ncc(Cl)c(N4CCN(CC(=O)Nc5nccs5)CC4)c3[nH]2)cc1`, the “activity change, negative = viability loss” value was -24.9% [at 19.5 µM].
For the compound `Cc1ccc(C(=O)Nc2ccc(CN3CCN(C)CC3)c(C(F)(F)F)c2)cc1C#Cc1cnc2cccnn12`, the Potency is 27.3 µM (active).
Take `C1CCC(C(CC2CCCCN2)C2CCCCC2)CC1` (stereo not drawn): the Potency was 27.3 µM (active).
Consider `Cc1cc(Nc2nc(N[C@@H](C)c3ncc(F)cn3)ncc2Cl)n[nH]1`, for which the “activity change, negative = viability loss” value was 4.7%.
As for `O=c1[nH]c(=O)n([C@H]2C[C@H](O)[C@@H](CO)O2)cc1Br`, the “activity change, negative = viability loss” value was -13.3%.
Regarding `Cc1nc(N)sc1-c1ccnc(Nc2ccc(N3CCOCC3)cc2)n1`, the Potency is 13.7 µM (active).
On to `Nc1nc(Cl)nc2c1ncn2C1OC(CO)C(O)C1F` (stereo not drawn), for which the Potency was 2.17 µM (active).
In the case of `Cc1nc(N)nc(N)c1-c1ccc(Cl)c(Cl)c1`, the Potency was 17.2 µM (active).
Regarding `Cc1ccccc1C(OCCN(C)C)c1ccccc1` (stereo not drawn), the “activity change, negative = viability loss” value is 0.4%.
For the compound `Nc1ncn([C@@H]2O[C@H](CO)[C@@H](O)[C@H]2O)c(=O)n1`, the “activity change, negative = viability loss” value is -6.25%.
On the same count and under the same terms, for `O=C(NCC(O)CO)c1ccncc1Nc1ccc(I)cc1F` (stereo not drawn) the value was -2.76%; for `Cn1c(=O)c(-c2c(Cl)cccc2Cl)cc2cnc(Nc3cccc(C(=O)O)c3)nc21`, -18.8%.
As to `COc1cc2c(Nc3ccc(NC(=O)c4ccccc4)cc3)ncnc2cc1OCCCN1CCOCC1`, the Potency is 27.3 µM (active).
With `CC(C)n1nc(-c2cc3cc(O)ccc3[nH]2)c2c(N)ncnc21`, the Potency was 17.2 µM (active).
As to `Cc1ccc(C(=O)N(CCCN)C(c2oc3cc(Cl)ccc3c(=O)c2Cc2ccccc2)C(C)C)cc1` (stereo not drawn), the Potency is 0.109 µM (active).
Regarding `C[C@]12CCC(=O)C=C1[C@@H]1C[C@@H]1[C@H]1[C@@H]3[C@@H]4C[C@@H]4[C@@]4(CCC(=O)O4)[C@@]3(C)CC[C@@H]12`, the “activity change, negative = viability loss” value is -18.8%.
For the compound `Cc1cnc(Nc2cccc(CN3CCOCC3)c2)nc1Nc1cccc(S(=O)(=O)NC(C)(C)C)c1`, the Potency was 17.2 µM (active).
As for `CC(Oc1cc(-n2cnc3ccc(CN4CCN(C)CC4)cc32)sc1C(N)=O)c1ccccc1C(F)(F)F` (stereo not drawn), the Potency is 1.93 µM (active).
As to `COc1ccc2c(c1)c(CC(=O)O)c(C)n2C(=O)c1ccc(Cl)cc1`, the “activity change, negative = viability loss” value is -15.1%.
`O=C(NOC[C@H](O)CO)c1ccc(F)c(F)c1Nc1ccc(I)cc1F`: the “activity change, negative = viability loss” value is -5.57%.
With `COCCOc1ccc2c(c1)ncn2-c1ccc2cccc(N3CCC(N)CC3)c2n1`, the Potency was 10.9 µM (active).
`COc1cccc2c1C(=O)c1c(O)c3c(c(O)c1C2=O)C[C@@](O)(C(=O)CO)C[C@@H]3O[C@H]1C[C@H](N)[C@H](O[C@@H]2CCCCO2)[C@H](C)O1`: the Potency is 13.7 µM (active).
As for `O=c1c2ccccc2nc2n1CCc1c-2[nH]c2ccccc12`, the “activity change, negative = viability loss” value is -3.72%.
Take `CC(=O)c1cnc2ccc(-c3cc(Cl)c(O)c(Cl)c3)nc2c1NC1CCC(CN(C)C)CC1` (stereo not drawn): the Potency is 0.627 µM (active).
For `CCCc1nn(C)c2c(=O)[nH]c(-c3cc(S(=O)(=O)N4CCN(C)CC4)ccc3OCC)nc12`, the “activity change, negative = viability loss” value was 16.3%.
As for `COc1cc(N2CCC(N(C)C)CC2)ccc1Nc1ncc(Cl)c(Nc2ccccc2P(C)(C)=O)n1`, the Potency was 15.3 µM (active).
Turning to `CNC1CCC(N(Cc2cccc(-c3ccncc3)c2)C(=O)c2sc3ccccc3c2Cl)CC1` (stereo not drawn), the Potency was 27.3 µM (active).
As to `CN1C(=O)C(Cc2c[nH]c3ccccc23)NC1=S` (stereo not drawn), the “activity change, negative = viability loss” value was -3.66% [at 19.5 µM].
As for `COc1ccc(CCC(=O)c2c(O)cc(O[C@@H]3O[C@H](CO)[C@@H](O)[C@H](O)[C@H]3O[C@@H]3O[C@@H](C)[C@H](O)[C@@H](O)[C@H]3O)cc2O)cc1O`, the “activity change, negative = viability loss” value is 8.82%.
